Compound activity as filed in PubChem BioAssay.
This is a sample that favours compounds with a hit; in the whole collection about 7.3% have one here.
HCMV inh – blocks human cytomegalovirus replication; AID 1259415; activity change, negative = inhibition, % at 57.5 µM; 410,000 compounds, 4.5% hits; HFF cells, HCMV-luciferase reporter, 72 h; hits give low values; in the data active = activity change below about -60%; inconclusive = no clear call, values can overlap the other calls; inactive = above about -39%
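After 16 h attachment at 37C, HFF cells received test compound and HCMV-luciferase (1 PFU/cell); reporter luminescence read 72 h later, data normalized against buffer-only and known inhibitor Salinomycin.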
FMDV inh – foot and mouth disease virus antiviral activity. AID 1159524. Potency, µM (top dose mostly 57.9 µM), without a hit: top-dose activity change, negative = inhibition, most hits filed as inhibitors. 410,000 compounds, 1.2% hits. FMDV antiviral cell-based qHTS; calls by dose curve; tested in HEK293T cells; also: read-out not given here; potency is read from the fitted curve at half-maximal effect; nearly all actives have a fitted effect of over 45% in size
VACV Venus inh – inhibitors of vaccinia virus (Venus reporter); Potency, µM (titrated, usually from 36.5 µM), inactives show top-dose activity change, negative = inhibition, hits mostly inhibitors; Vaccinia virus Venus reporter expression, fluorescence; 330,000 compounds, 0.46% hits; calls by dose curve; tested in A549 cells; also: potency is read from the fitted curve at half-maximal effect; nearly all actives have a fitted effect of over 30% in size
Vaccinia mCherry – vaccinia inhibition (mCherry reporter); 310,000 compounds, 0.63% hits; Potency, µM (series often up to 36.5 µM), without a hit: at the highest dose activity change, negative = inhibition, actives largely listed as inhibitors; AID 720579; Vaccinia virus mCherry reporter infection, fluorescence; calls by dose curve; tested in A549 cells; also: potency is read from the fitted curve at half-maximal effect; nearly all actives have a fitted effect of over 35% in size
HCV inh – HCV inhibition | Huh7.5.1 HCVcc-Cre infection, luciferase reporter, 44 h | Potency, µM (series often up to 41.8 µM), for inactives: at the highest dose activity change, negative = inhibition, actives largely listed as inhibitors | AID 651820 | 340,000 compounds, 3.4% hits; active = well fitted inhibition curve with a large enough effect; inconclusive = small, poorly fitted or top-dose-only effect, or another doubt; inactive = no such curve, though single readings can be large or run the other way; also: potency is read from the fitted curve at half-maximal effect
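A cell-based infection assay in which seeded cells (1,000 per well) receive test compound after 4 h, are inoculated with HCVcc-Cre at approximately 0.5 moi, and are incubated 44 h before luminescence detection.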
* marks the source's active call; other numbers are inactive results; i = inactive; ? = inconclusive; nt = no result shown; ! = repeats disagree. % is scaled to controls: 0 for no effect and ±100 for the full control effect.

SMILES	HCMV inh	FMDV inh	VACV Venus inh	Vaccinia mCherry	HCV inh
Cc1ccc(S(=O)(=O)N2CCOCC2)cc1C(=O)O	2.5	5.6%	nt	nt	14.8%
COc1c(C(CC(C)C)OC(C)=O)ccc2c1C(=O)OCc1cc(C)cc(O)c1O2 (configuration not stated)	-18.5	?	-20.5%	-25.4%	2.51µM*
CN(C)c1nc(OCCNC(=O)COc2ccc(Cl)cc2Cl)nc(N(C)C)n1	9.8	?	nt	nt	?
CCn1c(Cn2nnc(-c3ccccc3)n2)nnc1SCC(=O)Nc1ccc(C(C)=O)cc1	128.8	nt	-4.5%	-8.8%	?
CCN1CCN(c2nc3c(C)cccn3c(=O)c2/C=C(\C#N)C(=O)NC)CC1	-72.4*	-8.2%	-13.9%	-11.8%	7.0%
COc1ccccc1-c1cc(C(F)(F)F)nc(S(=O)(=O)CCCC(=O)Nc2cc(C)on2)n1	-96.0*	12.6µM*	?	-22.8%	20.1%
Cc1ccc(C(=O)Cn2c(=N)n(N)c3ccccc32)cc1	39.0	39.8µM*	nt	nt	-7.5%
O=C(NCc1cccc(C(F)(F)F)c1)O[C@H]1CC[C@@]23CCCN2C(=O)CCC[C@H]3[C@H]1Cc1ccccc1	-16.9	nt	nt	nt	nt
CCCCN(CC)Cc1ccc(CNC(=S)Nc2c(C)cc(C)cc2C)o1	-30.0	-13.5%	-3.9%	i	-11.6%
Cc1ccccc1CN1CCN(c2ccc(S(=O)(=O)N3CCCC3)cn2)CC1	-63.7*	?	-10.6%	-22.3%	?
COc1cc(C(=O)Nc2ccc(C)cc2)c2ccccc2n1	-60.0*	-5.0%	-28.4%	-15.6%	-7.3%
Cc1ccc(F)cc1C(=O)N1CCCCC1c1cc(C(=O)Nc2ccncc2)no1 (configuration not stated)	-15.6	nt	nt	nt	nt
COc1ccc2nc(NC(=O)CN(C)S(=O)(=O)c3cccs3)sc2c1	-72.0*	11.4%	-25.9%	?	?
CCc1nc2ccccc2nc1N1CCN(S(=O)(=O)c2ccc(Cl)cc2)CC1	0.1	?	-17.5%	i	-22.8%
CCOC(=O)N1CCN(C(=O)CSCC(=O)Nc2nc(-c3ccc(OC)cc3)cs2)CC1	14.1	?	nt	nt	?
CC(=O)N[C@@H](C)C(=O)NCC1Cc2cccc(-c3ccccc3C(F)(F)F)c2O1 (some centres not stated)	nt	-7.1%	-1.6%	-8.3%	nt
COc1cc(-c2cc(C)c3c(OC)ccc(OC)c3n2)cc2c1OCCN(Cc1cn(C)nc1C)C2	nt	-2.9%	21.6%	11.7%	nt
C=CCN(Cc1ccco1)S(=O)(=O)c1ccc(Cl)cc1	1.6	-5.2%	-9.4%	i	-8.7%
CSc1ncc(/C=C2/C(=O)NC(=O)N(C)C2=O)cn1	-12.5	-9.6%	-7.8%	i	8.9%
CC1=C(C(=O)NCc2cccc(Cl)c2)C2(CCCCCC2)OC1=O	?	-8.6%	-11.9%	-10.5%	nt
O=C(Nc1ccc2nc(SCC(=O)N3CCCc4ccccc43)sc2c1)c1cccc(F)c1	37.5	?	?	?	nt
CC(C)=CCc1c([C@@H]2CCc3ccc(O)cc3O2)cc2c(c1O)OC(C)(C)C=C2	nt	-4.7%	-0.4%	-5.6%	14.1µM*
N=c1n(CC(=O)c2ccc(Br)cc2)c2ccccc2n1Cc1ccccc1	-60.5*	-12.0%	11.2µM*	?	?
NC(N)=N/N=C/c1ccc(OS(=O)(=O)c2ccccc2)cc1	-82.0*	-24.4%	nt	nt	?
CCN(CC)S(=O)(=O)c1ccc(C)c(NC(=O)/C=C/c2cccs2)c1	-33.1	?	-28.5%	-19.0%	10µM*
SMILES	HCMV inh	FMDV inh	VACV Venus inh	Vaccinia mCherry	HCV inh
CCOC(=O)c1c(C)[nH]c(C)c1C(=O)CSc1nc2ccccc2c(=O)n1-c1ccc(Cl)cc1	?	0.0%	?	-14.5%	?
COC(=O)CC1C(=O)NCCN1C(=S)Nc1cc(C)cc(C)c1 (configuration not stated)	-33.4	-20.3%	-7.2%	i	8.1%
COc1cccc(CSc2nc3n(n2)C(CC(C)C)C(C(=O)Nc2ccccc2C)=C(C)N3)c1 (configuration not stated)	-1.3	0.4%	7.0%	1.2%	nt
COc1ccc(CCNC(=O)c2ccc(-c3ccc([N+](=O)[O-])cc3Cl)o2)cc1OC	1.0	12.6µM*	-9.4%	-23.8%	7.08µM*
CC1=C/C(=N\N=C2\NC(=O)C(CC(=O)Nc3ccccc3F)S2)CC(C)(C)C1 (configuration not stated)	-65.3*	-17.1%	-12.4%	-2.4%	6.7%
COCCNc1nc(NCc2ccc(NC(C)=O)cc2)c2sc(-c3ccccc3)cc2n1	-97.8*	-7.2%	11.2µM*	?	nt
